From PubChem BioAssay AID493220 (National Center for Advancing Translational Sciences (NCATS), 2011) come the findings set out here.

Inconclusive results are not listed. Active and inactive are the calls of the source. Calls follow the shape of the full dose curve.

Chain of Polyunsaturated fatty acid lipoxygenase ALOX15 (Homo sapiens) (P16050 whole entry, looked up): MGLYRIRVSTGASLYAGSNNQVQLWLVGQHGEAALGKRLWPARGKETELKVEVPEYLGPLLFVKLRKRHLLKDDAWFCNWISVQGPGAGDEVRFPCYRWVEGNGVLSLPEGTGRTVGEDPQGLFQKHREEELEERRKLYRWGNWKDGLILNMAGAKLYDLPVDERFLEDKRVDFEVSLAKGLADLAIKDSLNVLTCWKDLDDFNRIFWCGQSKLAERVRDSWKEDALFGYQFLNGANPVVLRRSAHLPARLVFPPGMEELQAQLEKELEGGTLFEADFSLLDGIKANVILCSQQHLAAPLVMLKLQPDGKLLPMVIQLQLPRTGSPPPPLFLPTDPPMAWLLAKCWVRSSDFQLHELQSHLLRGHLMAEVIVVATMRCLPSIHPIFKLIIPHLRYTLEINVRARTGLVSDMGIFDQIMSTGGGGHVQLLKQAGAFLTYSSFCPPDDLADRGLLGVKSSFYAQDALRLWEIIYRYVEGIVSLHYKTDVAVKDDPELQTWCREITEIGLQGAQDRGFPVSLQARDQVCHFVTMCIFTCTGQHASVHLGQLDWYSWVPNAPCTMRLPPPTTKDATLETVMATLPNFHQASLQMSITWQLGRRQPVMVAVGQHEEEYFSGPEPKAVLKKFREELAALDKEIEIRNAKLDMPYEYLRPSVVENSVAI

In the assay the target is Polyunsaturated fatty acid lipoxygenase ALOX15 (Homo sapiens) (UniProt P16050). Briefly: Inhibitors of 12-hLO (12-human lipoxygenase): 15hLO-1 Cuvette-Based Inhibition Counterscreen Assay for 12hLO Followup Compounds. The note with it: purified 15hLO-1, UV 234 nm product formation. The procedure:
Human lipoxygenase 15hLO-1 is a member of the closely related lipoxygenase family of enzymes which catalyze the site-specific oxidation of arachidonic acid to various hormone precursor molecules and as such is a candidate for drug development in a variety of disease areas, such as cancer and inflammation. The enzyme activity of 15hLO-1 was determined by a direct measurement of product formation by monitoring the absorbance at 234 nm in a 2 mL cuvette. IC50 values of inhibitors were obtained by measuring the enzymatic rate at a variety of concentrations (Carroll et al, Segraves et al). A purified preparation of human 15hLO-1 was supplied by Professor Ted Holman, University of California, Santa Cruz. This assay was run against 12hLO followup compounds with the goal of identifying selective 12hLO inhibitors. Assay Provider: Holman, T.R., University of California, Santa Cruz Screening Center PI: Austin, Christopher P. Screening Center: NIH Chemical Genomics Center
For control experiments, 2 mL of substrate buffer (10 uM arachidonic acid / 25 mM HEPES / 0.01% (v/v) Triton X-100, pH 8.0) was aliquoted in a cuvette with a magnetic stir bar. After equilibrium was ensured, an aliquot of inhibitor solvent was added (DMSO), and equilibrium was once again assured. The reaction was started by adding enzyme to the cuvette and the reaction was followed until completed. The inhibition experiments were performed as above, except the actual inhibitory compound was added instead of vehicle. To achieve an IC50, typically 5 concentrations of the inhibitor were studied. If the inhibitor concentration was constant, then five different reaction volumes were used. Step \ Parameter \ Value \ Description 1; UV-Vis; 234 nm; Equilibration 2; Reagent; 2 mL; Substrate buffer 3; UV-Vis; 234 nm; Equilibration 4; Reagent; varies; Compound 5; UV-Vis; 234 nm; Equilibration 6; Reagent; 50-200 nM; Enzyme 12-hLO 7; UV-Vis; 234 nm; Enzymatic reaction Step \ Notes 1; Blank cuvette to air. 2; 10 uM AA, 25 mM HEPES, 0.01% Triton X-100, pH 8. 3; No change in absorbance ensured. 4; Compound vehicle or compound in various concentrations depending on potency. 5; No change in absorbance ensured. 6; Enzyme concentration to achieve reaction rate between 0.02 and 0.04 AU/s. 7; Enzymatic reaction visualized until completion.
Regarding `CCc1ccc(S(=O)(=O)/N=C2/C=C(Sc3ncn[nH]3)C(=O)c3ccccc32)cc1`, the Potency is 9.52 µM (active).

Regarding `COc1ccc2nc(NC(=O)c3cccc(OCc4c(C)noc4C)c3)sc2c1`, the Potency is 33.6 µM (active).

As for `Cc1ccc(C(=O)/C=C/c2c[nH]c3ccccc23)cc1`, the Potency is 20.6 µM (active).

With `CC1=NN(c2ccc(Cl)cc2)C(=O)C1C(c1cccc(O)c1)c1c(C)[nH]n(-c2ccc(Cl)cc2)c1=O` (stereo not given), the Potency was 22.8 µM (active).

For `COc1ccc(C(Nc2ccccn2)c2c(NC(=O)c3ccco3)sc(C)c2C)cc1` (stereo not given), the Potency is 62.7 µM (active).

As for `Cc1[nH]nc(-c2ccc(O)cc2O)c1Oc1ccccc1`, the Potency is 15.6 µM (active).

Consider `O=C(/C=C/c1ccc(O)c(O)c1)c1ccc(S(=O)(=O)N2CCCCCC2)cc1`, for which the Potency is 1.31 µM (active).

In the case of `CC1=NN(c2ccc(Cl)cc2)C(=O)C1C(c1ccccc1O)c1c(C)[nH]n(-c2ccc(Cl)cc2)c1=O` (stereo not given), the Potency was 20 µM (active).

As for `CSCCC(NC(=O)c1ccc(Cl)cc1)C(=O)OCC(=O)Nc1ccc(C#N)cc1` (stereo not given), the Potency is 46.2 µM (active).

As for `COc1cc(CNc2ccc(N3CCCC3)cc2)ccc1OCc1ccccc1`, the call was inactive.

As for `COc1ccc(C(=O)Nc2cc(C(=O)c3ccccc3)c(C)oc2=O)cc1`, the molecule was called inactive.

For the molecule `COc1ccc(Cc2nc(C(=O)Nc3ccc(OC)cc3)cs2)cc1`, the Potency is 8.84 µM (active).

`Oc1ccc(-c2nc(-c3ccc(O)c(O)c3)cs2)cc1`: the Potency is 0.61 µM (active).

Regarding `Cc1ccc(S(=O)(=O)Nc2nc(C)c(NC(=O)Nc3ccc(Cl)cc3Cl)s2)cc1`, the molecule was called inactive.

In the case of `CCOc1ccc(-c2[nH]ncc2Oc2cccc(OC)c2)c(O)c1`, the Potency is 2.96 µM (active).

Turning to `O=C(NC(=S)Nc1ccccc1N1CCCC1)c1ccc([N+](=O)[O-])cc1`, the outcome was inactive.

As to `Oc1ccc(CN2CCCc3ccccc32)c2cccnc12`, the Potency is 81.3 µM (active).

For the molecule `N#CC1=C(N)Oc2n[nH]c(-c3cccs3)c2C1C1CCCCC1` (stereo not given), the Potency is 9.33 µM (active).

Turning to `Oc1ccccc1-c1cc(-c2ccc3c(c2)OCCO3)n[nH]1`, the Potency is 2.55 µM (active).

Turning to `Cc1ccc(S(=O)(=O)Nc2ccc(NC(=O)Nc3cccc(C(F)(F)F)c3)cc2)cc1`, the Potency is 31.5 µM (active).

On to `COc1ccc(/C=C/c2nc(-c3ccccc3O)n[nH]2)cc1`, for which the Potency is 11.2 µM (active).

Turning to `Cc1cc(Cl)cc(Cl)c1OCC(=O)NCc1ccco1`, the Potency was 88.6 µM (active).

As to `COc1ccc(NC2=NCC(Cc3ccc(Br)cc3)S2)cc1` (stereo not given), the Potency is 8.89 µM (active).

`COc1ccc(-c2n[nH]c(C(F)(F)F)c2-c2cc3ccccc3o2)c(O)c1`: the Potency was 6.5 µM (active).

Consider `Oc1ccc(Cl)cc1-c1cc(-c2ccco2)[nH]n1`, for which the Potency is 2.03 µM (active).

Consider `CSc1ccc(S(=O)(=O)Nc2ccc(S(=O)(=O)Nc3ccc(C)cc3)cc2)cc1`, for which the Potency is 45 µM (active).

Consider `Cc1ccc(NC(=O)Nc2cccs2)c(Cl)c1`, for which the Potency is 58.8 µM (active).

Consider `O=C(Nc1nnc(-c2ccccn2)o1)c1ccc(Br)cc1`, for which the outcome was inactive.

Consider `Oc1ccccc1-c1cc(-c2cccc(F)c2)n[nH]1`, for which the Potency is 4.81 µM (active).

On to `Cc1cccnc1NCc1ccc(O)c2ncccc12`, for which the Potency was 23.9 µM (active).

For `Cc1ccc(C(=O)Nc2nnc(-c3ccco3)o2)cc1C`, the outcome was inactive.

On to `O=C(CSc1n[nH]c(-c2ccccc2)n1)c1ccc(O)c(O)c1`, for which the Potency was 5.77 µM (active).

Turning to `O=C1c2ccccc2NC(c2ccc(Cl)cc2Cl)N1O` (stereo not given), the Potency was 37.4 µM (active).

As to `Cc1ccc(C(=O)Nc2nnc(-c3ccco3)o2)cc1`, the result was inactive.

For the molecule `CCOC(=O)Cc1cc(=O)n(-c2nc3ccccc3s2)[nH]1`, the molecule was called inactive.

Consider `Cc1[nH]nc(-c2ccc(O)cc2O)c1-c1ccc(Cl)cc1`, for which the Potency is 9.99 µM (active).

As for `CCCOC(=O)c1ccc(Oc2c(-c3ccc(O)cc3O)n[nH]c2C)cc1`, the Potency was 6.81 µM (active).

Consider `COc1ccc(-c2[nH]ncc2-c2ccc(Cl)cc2)c(O)c1`, for which the Potency is 6.81 µM (active).

`CN(C)c1nccc(N(Cc2ccccc2)Cc2ccccc2)c1C#N`: the Potency was 17.7 µM (active).

Turning to `Oc1ccccc1-c1cc(-c2ccccc2Cl)[nH]n1`, the Potency is 1.62 µM (active).
